From PubChem BioAssay
Sampled rows, rich in hits. Any-hit rate of the full collection: about 22%.
CYP2C19 inhib: inhibitors of human CYP2C19; P33261; CYP2C19 Supersomes, luciferin-H EGE luminescence, 30 min; inhibition, % at 5 µM; 96,000 compounds, 21% hits; AID 778;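 active = CYP2C19 inhibition above a set limit at 5 µM in the primary screen, cut at about 50% in these data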
CYP2C19 activ: increases human CYP2C19 enzyme activity. recombinant CYP2C19, luciferin-H EGE luminescence; stronger effect = higher value; 0 = fully inhibited enzyme, 1 = untreated enzyme. activation factor at 5 µM. 96,000 tested, under 10 active. AID 1025;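 active = activation factor of at least 2 at 5 µM in the primary screen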
CYP2C9 act: increases human cytochrome P450 2C9 activity; P11712; recombinant CYP2C9, luciferin-H conversion, luminescence; stronger effect = higher value; factor 1 = untreated enzyme, 0 = blocked; activation factor at 5 µM; 96,000 compounds, 1.4% hits;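 active = activation factor of 2 or more for CYP2C9 at a 5 µM dose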
Target sequence (P11712 whole entry, looked up): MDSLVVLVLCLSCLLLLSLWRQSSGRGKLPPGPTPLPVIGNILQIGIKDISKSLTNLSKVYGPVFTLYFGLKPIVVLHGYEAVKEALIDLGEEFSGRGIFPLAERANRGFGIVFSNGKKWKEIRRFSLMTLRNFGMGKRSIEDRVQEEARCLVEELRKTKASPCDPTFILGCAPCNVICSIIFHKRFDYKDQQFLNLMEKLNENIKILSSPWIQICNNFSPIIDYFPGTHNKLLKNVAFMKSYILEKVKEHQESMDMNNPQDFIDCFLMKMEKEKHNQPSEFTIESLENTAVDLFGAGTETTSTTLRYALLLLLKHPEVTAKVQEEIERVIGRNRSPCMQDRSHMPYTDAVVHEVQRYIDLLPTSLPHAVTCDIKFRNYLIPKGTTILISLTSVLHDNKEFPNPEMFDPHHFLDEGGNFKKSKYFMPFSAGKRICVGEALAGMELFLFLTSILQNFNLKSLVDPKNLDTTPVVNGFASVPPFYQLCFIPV
Measles CPE: protection of cells from measles virus. Measles virus-infected cells, CPE protection, absorbance. protection (pct of control), % at 4 µM. 140,000 compounds, 1.5% hits. AID 841; in the data active = protection mostly above about 24%, no sharp cut-off; inactive = mostly below about 26%
CYP2C9 inh: inhibitors of human CYP2C9. P11712. CYP2C9 Supersomes, luciferin-H conversion, luminescence. inhibition, % at 5 µM. 96,000 compounds, 20% hits. AID 777;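 active = blocking of liver enzyme CYP2C9 beyond about 50% at 5 µM, limit read from the data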
Numbers stand for hits; – = inactive; · = not tested or not shown.

SMILES	CYP2C19 inhib	CYP2C19 activ	CYP2C9 act	Measles CPE	CYP2C9 inh
COC(=O)c1sccc1NC(=O)c1csc(C)c1	–	–	–	25	–
O=C(Nc1ccccc1)c1ccc(S(=O)(=O)N(CCO)CCO)cc1	–	–	–	–	–
CCc1ccc(OCCNC(=O)c2cccs2)cc1	–	–	–	–	74
CNC(=O)CSc1nnnn1-c1cc(C)ccc1C	·	·	·	–	·
CCc1cc2c(N3CCN(c4ccccc4)CC3)ncnc2s1	–	–	–	–	56.2
FC(F)(F)c1cccc(OCCOCCn2cncn2)c1	86	–	–	–	–
CCOc1cc(-c2nc(-c3ccccc3)c(-c3cc([N+](=O)[O-])ccc3C)[nH]2)ccc1O	–	–	–	–	57
c1ccc(N2CCN(c3ccc4nncn4n3)CC2)nc1	89	–	–	–	79
O=C(NC1CCCC1)C(c1ccncc1)N(CC1CCCO1)C(=O)Cn1nnc(-c2cccs2)n1 (stereo not drawn)	78	–	–	–	95
O=S(=O)(NCc1ccc2c(c1)OCO2)c1cccc(S(=O)(=O)N2CCOCC2)c1	74.6	–	–	–	–
CC(=O)N(Cc1cc2c(C)cc(C)cc2[nH]c1=O)C1CCCCC1	–	–	–	–	63
CCCOc1ccc(N2C(=O)CC(N(C(=O)c3ccco3)c3ccc(OCCC)cc3)C2=O)cc1 (stereo not drawn)	–	–	–	–	–
Cc1ccc(-n2nnnc2SCc2nnc(-c3ccccc3Br)o2)cc1	–	–	–	–	–
CCOC(=O)c1c(C)[nH]c(C(=O)OCC(=O)Nc2ccc(OC)c(Cl)c2)c1C	–	–	–	–	–
CC(=O)c1ccc(Oc2ccc(C(=O)c3ccc(C)c(C)c3)cc2[N+](=O)[O-])cc1	·	·	·	–	·
Cc1c(NC(=O)CSc2ccc(Cl)cc2)cccc1-c1nc2ncccc2o1	–	–	–	–	92
Cc1ccccc1OCC(O)Cn1c(NCc2ccco2)nc2c1c(=O)n(C)c(=O)n2C (stereo not drawn)	86.9	–	–	–	92.6
Cc1ccc(S(=O)(=O)/C(C#N)=C/c2c(N3CCC(C(N)=O)CC3)nc3ccccn3c2=O)cc1	–	–	–	–	92.0
COc1ccccc1CNC(=O)CCCc1ccccc1	·	·	·	–	·
O=C(CNC(=O)C1CCCCC1)Nc1ccc(Cl)cc1	–	–	–	–	–
COc1nc(C)ccc1-c1noc(-c2ccncc2)n1	·	·	·	–	·
O=C(Nc1ccc2c(c1)CCC2)c1ccc(F)c(S(=O)(=O)N2CCOCC2)c1	·	·	·	–	·
COc1ccc(C(C)(C)C)cc1S(=O)(=O)N1CCN(C)CC1	–	–	2	–	–
CCn1c(SCc2ccc(C(=O)Nc3cc(C)cc(C)c3)cc2)nnc1-c1ccncc1	–	–	–	–	–
O=S(=O)(/N=C(/Nc1cc(N2CCOCC2)ncn1)c1ccc(F)cc1)c1ccccc1	–	–	–	–	–
SMILES	CYP2C19 inhib	CYP2C19 activ	CYP2C9 act	Measles CPE	CYP2C9 inh
NC(N)=NC(N)=NCCc1ccccc1	·	·	·	–	·
Cc1oc(/N=C/c2ccc(Cl)cc2Cl)c(C#N)c1C	71	–	–	–	–
COc1cccc(CN(C)CC(=O)NC(=O)NCc2ccco2)c1	58.1	–	–	–	–
Cc1cccn2c(=O)c(/C=C(\C#N)S(=O)(=O)c3ccccc3)c(N3CCC(C(N)=O)CC3)nc12	–	–	–	–	81.7
Cc1ccc(-c2noc(CCC(=O)NCC3CCCO3)n2)cc1 (stereo not drawn)	–	–	–	–	–
Cc1ccc(C(=O)NCc2ccco2)cc1S(=O)(=O)Nc1cccc(C)c1C	–	–	–	–	–
Cc1nc([N+](=O)[O-])c(N2CCN(Cc3ccccc3)CC2)n1Cc1ccccc1	54	–	–	–	57
Cc1ccc(C(O)P(=O)(OC2CCCCC2)OC2CCCCC2)cc1 (stereo not drawn)	88.6	–	–	–	61.6
O=C(O)C1CC(=O)N(Cc2ccc3c(c2)OCO3)C1 (stereo not drawn)	–	–	–	–	–
CC(C)(C)c1ccc(S(=O)(=O)NC(Cc2ccccc2)C(=O)O)cc1 (stereo not drawn)	–	–	–	–	–
Cc1ccc(CC2CC(=O)N(c3ccc(Cl)cn3)C2=O)cc1 (stereo not drawn)	57.6	–	–	–	–
Cc1nn(C)cc1C1C(C#N)=C(N)N(c2cccnc2)C2=C1C(=O)CCC2 (stereo not drawn)	·	·	·	–	·
COC(=O)c1ccc(C(=O)OC)c(NC(=O)CCc2ccc(C)o2)c1	51	–	–	–	–
Cc1ccc(S(=O)(=O)NCCc2ccc(S(N)(=O)=O)cc2)cc1	–	–	–	–	–
CC1CC1C(=O)OCC(=O)NC(=O)NCc1ccco1 (stereo not drawn)	–	–	–	–	–
Fc1cccc(Cl)c1CSc1nnc(COc2cccc3cccnc23)o1	95.5	–	–	–	–
O=C1c2ccccc2NC(c2cnc3ccccc3n2)N1O (stereo not drawn)	–	–	–	–	–
Cc1ccc(NS(=O)(=O)c2ccc3c(c2)oc(=O)n3C)cc1F	56	–	–	45	76
O=C(Nc1ccccc1N1CCN(c2ccccc2)CC1)C1CCCCC1	–	–	–	·	–
CCOc1ccc(Nc2nc(Cl)nc(NCCO)n2)cc1	·	·	·	–	·
Nc1ccc(C(O)(C(F)(F)F)C(F)(F)F)cc1	–	–	–	–	–
Cc1ccc2c(c1)c1c3n2CCN(C(=O)CN2CCN(C)CC2)C3CCC1 (stereo not drawn)	–	–	–	–	–
CN(CCO)c1c2c(nc3cc(-c4cccc(F)c4)nn13)CCCC2	–	–	–	–	56
CCOc1cc(/C=C2/C(=N)N3OC(C)=CC3=NC2=O)ccc1OCCOc1ccccc1	–	–	–	–	62
NCCc1nnc(SCc2ccccc2F)o1	–	–	–	–	–
SMILES	CYP2C19 inhib	CYP2C19 activ	CYP2C9 act	Measles CPE	CYP2C9 inh
O=C(CCn1c(=O)oc2ccccc21)Nc1nc2ccccc2s1	52.5	–	–	40.2	59.2
CCc1nc(N2CCN(C(=O)c3ccccc3)CC2)c(C#N)c2c1COC(C)(C)C2	75.1	–	–	–	77.1
N#CC1=C(N)Oc2c(ccc3ccccc23)C1c1cccs1 (stereo not drawn)	–	–	–	–	54.1
Cc1ccc(S(=O)(=O)Cn2nnnc2C(C)N2CCN(C(=O)c3ccco3)CC2)cc1 (stereo not drawn)	–	–	–	56	–
CC(C(N)=O)N1C(=O)C2C3C=CC(C3)C2C1=O (stereo not drawn)	–	–	–	–	–
CC(=O)Nc1c(O)nc(SCc2ccc(Cl)cc2)[nH]c1=O	·	·	·	–	·
CCOc1cc2c(cc1OCC)C(c1ccccc1)N(c1ccccc1)C(=O)C2 (stereo not drawn)	·	·	·	–	·
O=C(NCCSCc1ccccc1)c1ccccc1	·	·	·	–	·
N/C(=N\NC(=O)c1cccs1)c1cc2ccccc2oc1=O	·	·	·	–	·
CCOC(=O)c1cc(CC)sc1NC(=O)C(c1ccccc1)c1ccccc1	–	–	–	–	–
CN=C(Nc1cc(C)nn1-c1ccccc1)c1ccccc1	81	–	–	–	–
COc1ccc(-n2c(CCc3ccccc3)nnc2SCC(=O)c2ccccc2)cc1	·	·	·	–	·
CC1=CC(c2ccc(Cl)cc2)n2nc(NS(=O)(=O)c3ccc(C)cc3)nc2N1 (stereo not drawn)	–	–	–	–	70.5
C[C@@H](C(=O)Nc1ccc2ccccc2c1)[C@@H]1C[C@@]1(C)[C@@H](NC(=O)c1ccccc1)c1ccccc1	·	·	·	–	·
CS(=O)(=O)N(CC(=O)NCCSCc1c(F)cccc1Cl)c1ccc2c(c1)OCO2	79.0	–	–	–	56.7
